Here are results for ten compounds from PubChem BioAssay (NCATS).

Records with an inconclusive call do not appear. Activity calls are given as the source filed them. Unless noted, how the calls were made is not given here.

A short description of assay [1]: qHTS profiling of the MIPE4 collection as inhibitors of Plasmodium falciparum (3D7) proliferation (AID 743344).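 Further: scaled between DMSO vehicle wells and 0.29 µM artemisinin as full inhibition.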 To be noted: P. falciparum 3D7 in erythrocytes, SYBR Green DNA fluorescence, 72 h; at 28.5 µM unless noted. Summed up:
(§1)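 Erythrocytes infected with P. falciparum (0.3% parasitemia, 2.5% hematocrit) incubated with compounds 72 h at 37 C, 5% CO2. Lysis with saponin/Triton buffer containing SYBR Green I, overnight at room temperature in the dark; DNA fluorescence (485/535 nm) normalised to 0.29 uM artemisinin and DMSO.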

Assay [2] in a line: qHTS profiling of the MIPE4 collection as inhibitors of Plasmodium falciparum (DD2) proliferation (AID 743345). To be noted: P. falciparum Dd2 in erythrocytes, SYBR Green DNA, 72 h; at 28.5 µM unless noted. Summed up: as §1
A general note: qHTS replaces the single test concentration by a dilution series.

Assay [3] can be described thus: qHTS profiling of the MIPE4 collection as inhibitors of Plasmodium falciparum (DD2) proliferation (Rep 2) (AID 743346). To be noted: P. falciparum Dd2 in erythrocytes, SYBR Green DNA, 72 h; at 28.5 µM unless noted. In short, it runs like this:
as §1

Assay [4] is described as follows: qHTS profiling of the MIPE4 collection as inhibitors of Plasmodium falciparum (HB3) proliferation (AID 743347).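 Further: plate controls were DMSO vehicle wells for no effect and artemisinin wells for full effect.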 To be noted: P. falciparum HB3 in erythrocytes, SYBR Green DNA, 72 h; at 28.5 µM unless noted. Summed up:
as §1

Assay [5] can be described thus: High-throughput drug toxicity screening in the BPDCN cell line Gen2.2 (AID 1224824).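 Further: cells exposed to compounds for 48 h before reading.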 To be noted: Gen2.2 BPDCN cells; at 45.8 µM (top of the series) unless noted. In short, it runs like this:
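Gen2.2 cells (500/well) in phenol red-free RPMI with 10% FBS were exposed to compounds for 48 h at 37 °C, 5% CO2. Viability was read by CellTiter-Glo luminescence and normalized to DMSO (100%) and 9.2 uM bortezomib (0%).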

A short description of assay [6]: High-throughput drug toxicity screening in the BPDCN cell line Cal-1 (AID 1224825). The note with it: Cal-1 BPDCN cell viability, qHTS; at 45.8 µM (top of the series) unless noted. Summed up:
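Exponentially growing Cal-1 cells, 500 per well in phenol red-free RPMI with 10% FBS, were exposed to compounds for 48 h at 37 °C, 5% CO2. Viability was read by CellTiter-Glo luminescence and normalised to DMSO (100%) and 9.2 uM bortezomib (0%).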

A short description of assay [7]: qHTS Screen of the MIPE 4.0 Collection Against Ewings Sarcoma (TC32) (AID 1259256; active means well fitted curve in the direction sought with a large enough effect; an effect the other way counts as inactive or inconclusive; further: nearly all actives have a fitted effect of over 45% in size; further: potency means the concentration at half of the fitted maximal effect). In short, it runs like this:
(§2)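 Here, cells in 5% FBS RPMI were exposed for two days (48 h) to compound dilutions added four hours after plating. ATP-based CellTiter-Glo luminescence measured viability, normalized to vehicle and no-cell blanks.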

A short description of assay [8]: qHTS Screen of the MIPE 4.0 Collection Against Ewings Sarcoma (RDES) (AID 1259252; active means well fitted curve in the direction sought with a large enough effect; an effect the other way counts as inactive or inconclusive; further: nearly all actives have a fitted effect of over 35% in size; further: potency means the concentration at half of the fitted maximal effect). In short, it runs like this: as §2
A short description of assay [9]: qHTS Screen of the MIPE 4.0 Collection Against Ewings Sarcoma (TC71) (AID 1259253; active means well fitted curve in the direction sought with a large enough effect; an effect the other way counts as inactive or inconclusive; further: nearly all actives have a fitted effect of over 40% in size; further: potency means the concentration at half of the fitted maximal effect). In short, it runs like this: as §2
The nature of assay [10]: qHTS Screen of the MIPE 4.0 Collection Against Ewings Sarcoma (EW8) (AID 1259255; active means well fitted curve in the direction sought with a large enough effect; an effect the other way counts as inactive or inconclusive; further: nearly all actives have a fitted effect of over 35% in size; further: potency means the concentration at half of the fitted maximal effect;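 on viability: 100% = DMSO-treated cells and 0% = medium-only wells without cells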). In short, it runs like this:
as §2

Assay [11] in a line: qHTS profiling for inhibitors of Plasmodium falciparum (3D7) proliferation (AID 743322).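 Further: infected erythrocytes exposed to compound for 72 h before lysis; 100% = DMSO vehicle wells and 0% = 0.29 µM artemisinin.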 To be noted: P. falciparum 3D7 proliferation; at 28.7 µM (top of the series). In short, it runs like this:
as §1

Assay [12] is described as follows: qHTS profiling for inhibitors of Plasmodium falciparum (DD2) proliferation (AID 743323). The note with it: lower = more inhibition; at 28.7 µM (top of the series). Summed up: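 1536-well qHTS; infected RBCs 0.3% parasitemia/2.5% Hct final; cpd 72 h 37 C 5% CO2; lysis buffer + SYBR Green I, o/n RT dark; FI 485/535; norm. to 0.29 uM artemisinin and DMSO, plate-stack corrected.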

Assay [13] in a line: qHTS profiling for inhibitors of Plasmodium falciparum (HB3) proliferation (AID 743324; active means well fitted curve in the direction sought with a large enough effect; an effect the other way counts as inactive or inconclusive;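 further: 100% = DMSO vehicle wells and 0% = artemisinin-treated control wells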). The note with it: Plasmodium falciparum HB3 blood-stage proliferation; at 28.7 µM (top of the series). In short, it runs like this: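 P. falciparum HB3 grown in erythrocytes (0.3% parasitemia, 2.5% hematocrit final) with compound for 72 h at 37 C, 5% CO2. Parasite DNA detected by SYBR Green after saponin/triton lysis overnight; normalized to 0.29 uM artemisinin and DMSO.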

Assay [14] in a line: Identifying Small Molecule Inhibitors of Pancreatic Cancer Stem Cells (A2780, Spheroid) (AID 1259357; active means well fitted curve in the direction sought with a large enough effect; an effect the other way counts as inactive or inconclusive; further: potency means the concentration at half of the fitted maximal effect;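 further: spheroids pre-formed over 14 days in stem cell medium on hydrogel; compound exposure lasted 48 h before the ATP luminescence read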). To be noted: Potency: A2780 spheroid viability. In short, it runs like this: (§3)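 Pre-formed 14-day tumor spheroids or adherent cells dosed and incubated 48 h, 37C, 5% CO2. Viability assessed by CellTiter-Glo.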
The nature of assay [15]: Identifying Small Molecule Inhibitors of Pancreatic Cancer Stem Cells (SN12C, Spheroid) (AID 1259360; active means well fitted curve in the direction sought with a large enough effect; an effect the other way counts as inactive or inconclusive;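 further: 100% = DMSO-treated cells and 0% = wells without cells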). To be noted: Potency: SN12C spheroid viability. Summed up: as §3
The nature of assay [16]: qHTS assay for measurement of the activity of small molecule inhibitors on Zika virus induced Caspase-3 activity in human astrocytoma cells (AID 1224859; active means well fitted curve in the direction sought with a large enough effect; an effect the other way counts as inactive or inconclusive;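 further: plate controls were ZIKV-infected untreated cells for no effect and uninfected cells for full effect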). In short, it runs like this: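 Caspase activation in ZIKV-infected SNB-19 cells (2 FFU/cell, 6 h) measured by Caspase-Glo 3/7 luminescence after 30 min RT; compound pre-incubated 1 h; normalised to uninfected and infected controls.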

In assay [1], `O=C1c2c(O)cc(O)cc2O[C@H](c2cc(O)c(O)c(O)c2)[C@H]1O` registered a parasite growth, % of DMSO control of 85.4%. In assay [2], the parasite growth remaining, % of DMSO control (lower = more inhibition) was found to be 85.1%. Also, in assay [3], the parasite growth, % of control (lower = inhibition) came to 78.7%. Also, the growth, % of control in assay [4] came out at 102%. Further, the cell viability, % of control (lower = more cytotoxic) in assay [5] stood at 112%. Besides, in assay [6], the viability (% of control) was 123%. For the same compound, the Potency entry in assay [7] was “inactive”.

In turn, `Nc1nc(F)nc2c1ncn2[C@@H]1O[C@H](COP(=O)(O)O)[C@@H](O)[C@H]1O` registered a parasite growth, % of DMSO control in assay [1] of 27.2%. Besides, the parasite growth remaining, % of DMSO control (lower = more inhibition) in assay [2] is 19.9%. This compound yielded a growth, % of control in assay [4] of 8.49%. Also, in assay [5], the cell viability, % of control (lower = more cytotoxic) came out at 97.6%. Moreover, in [6], the viability (% of control) amounted to 12.5%. Further, the Potency is 11.8 µM (active) in [8], 14.8 µM (active) in assay [9], 14.8 µM (active) in assay [10] and 16.6 µM (active) in assay [7].

`CC(C)(C)COc1ccc(-n2cc(C(=O)O)cn2)cc1C#N` had a remaining parasite growth % (stronger effect = lower value) in assay [11] of 28.3%. The same compound displayed an activity, percent of control in assay [12] of 88.8%. Besides, the remaining proliferation (% of control), lower = more inhibition in assay [13] is 91.7%. Moreover, the parasite growth, % of DMSO control in assay [1] is 75%. For the same compound, in assay [2], the parasite growth remaining, % of DMSO control (lower = more inhibition) came to 90.1%. The parasite growth, % of control (lower = inhibition) in assay [3] was 76.9%. Besides, the growth, % of control in assay [4] is 67.6%. The cell viability, % of control (lower = more cytotoxic) in [5] worked out at 112%. The viability (% of control) in assay [6] stood at 106%. The Potency result in assay [8], in assay [9], in assay [10], in [7], in [14] and in [15] was “inactive” throughout.

Regarding `O=C1NC(=O)C(=Cc2ccc(-c3ccc(F)cc3)o2)S1`, in assay [1], the parasite growth, % of DMSO control worked out at 75.2%. The same compound returned a parasite growth remaining, % of DMSO control (lower = more inhibition) in [2] of 93.7%. The compound further registered a growth, % of control in assay [4] of 75.6%. Moreover, the cell viability, % of control (lower = more cytotoxic) in assay [5] was determined as 57.7%. The viability (% of control) in assay [6] is 95.6%. Further, the Potency in [9] is 23.5 µM (active). Further, the Potency entry in assay [10] is “inactive”.

Take `CCOc1ccc(Nc2nc(-c3c(C)nc4ccccn34)cs2)cc1`: the remaining parasite growth % (stronger effect = lower value) in [11] worked out at 2.43%. The compound also yielded an activity, percent of control in assay [12] of 5.76%. Further, the remaining proliferation (% of control), lower = more inhibition in assay [13] is 7.43%. Also, the parasite growth, % of DMSO control in assay [1] stood at 11.9%. For the same compound, the parasite growth remaining, % of DMSO control (lower = more inhibition) in assay [2] amounted to 17.3%. In addition, in assay [3], the parasite growth, % of control (lower = inhibition) was 15.8%. For the same compound, in assay [4], the growth, % of control stood at 4.43%. Further, the cell viability, % of control (lower = more cytotoxic) in assay [5] was 11%. In addition, in [6], the viability (% of control) was 7.46%. For the same compound, the Potency result in [16] and in [7] was “inactive” in each case. The Potency in assay [14] is 0.296 µM (active).

Compound `Clc1ccc(COC(Cn2ccnc2)c2ccc(Cl)cc2Cl)cc1` (stereo not drawn) gave a parasite growth, % of DMSO control in [1] of 5.45%. Moreover, the parasite growth remaining, % of DMSO control (lower = more inhibition) in [2] worked out at 6.85%. Moreover, in [3], the parasite growth, % of control (lower = inhibition) turned out to be 9.72%. Also, the cell viability, % of control (lower = more cytotoxic) in assay [5] turned out to be 115%. Moreover, the viability (% of control) in assay [6] was 70.1%. Further, in assay [7], the Potency is 18.7 µM (active).

For `O=c1c(O)c(-c2ccc(O)cc2)oc2cc(O)cc(O)c12`, the parasite growth, % of DMSO control in [1] turned out to be 24.5%. Moreover, in assay [2], the parasite growth remaining, % of DMSO control (lower = more inhibition) amounted to 97.3%. In addition, in [3], the parasite growth, % of control (lower = inhibition) was determined as 27.5%. Also, the growth, % of control in assay [4] turned out to be 19.7%. Moreover, the cell viability, % of control (lower = more cytotoxic) in assay [5] stood at 140%. Besides, the viability (% of control) in [6] stood at 13.1%. In addition, the Potency in assay [8] is 16.6 µM (active); in assay [9], 18.7 µM (active); in assay [10], 11.8 µM (active).

`CC1(C)Cc2c(sc(NC(=S)NC(=O)c3ccccc3)c2C(=O)O)CO1` displayed a parasite growth, % of DMSO control in assay [1] of 90.4%. Besides, the parasite growth remaining, % of DMSO control (lower = more inhibition) in assay [2] amounted to 100%. For the same compound, the parasite growth, % of control (lower = inhibition) in [3] came out at 110%. Besides, the cell viability, % of control (lower = more cytotoxic) in assay [5] turned out to be 100%. The viability (% of control) in [6] turned out to be 95.7%. Also, the Potency in [8] is 29.6 µM (active). Moreover, the Potency entry in assay [10] is “inactive”.

The compound `Cc1nnc(C(C)C)n1C1C[C@H]2CC[C@@H](C1)N2CC[C@H](NC(=O)C1CCC(F)(F)CC1)c1ccccc1` (stereo partly drawn) showed a parasite growth, % of DMSO control in [1] of 69.7%. The compound further yielded a parasite growth remaining, % of DMSO control (lower = more inhibition) in assay [2] of 100%. In assay [3], the parasite growth, % of control (lower = inhibition) was 55.4%. This compound yielded a growth, % of control in assay [4] of 92.4%. For the same compound, the cell viability, % of control (lower = more cytotoxic) in assay [5] was determined as 75.3%. Besides, the viability (% of control) in assay [6] was determined as 104%. In addition, the Potency entry in assay [16] was “inactive”. In assay [7], the Potency is 26.4 µM (active).

`O=C(O)c1c(Cl)c(Cl)c(Cl)c(Cl)c1-c1c2cc(I)c(=O)c(I)c-2oc2c(I)c(O)c(I)cc12` returned a parasite growth, % of DMSO control in assay [1] of 83.8%. Moreover, the parasite growth remaining, % of DMSO control (lower = more inhibition) in assay [2] is 97.1%. Besides, in [3], the parasite growth, % of control (lower = inhibition) came out at 80.2%. Besides, the growth, % of control in assay [4] stood at 88.8%. Also, the cell viability, % of control (lower = more cytotoxic) in assay [5] came to 96.1%. For the same compound, the viability (% of control) in [6] stood at 55.1%. Also, the Potency entry in assay [16] was “inactive”. Further, the Potency in [7] is 18.7 µM (active).
